Assay [1] has as its target RAC-alpha serine/threonine-protein kinase (Homo sapiens) (UniProt P31749). The following applies: at 0.1 µM.
Assay [2] has the same target. The following applies: at 1 µM.
For assay [3], the target named is RAC-beta serine/threonine-protein kinase (Homo sapiens) (UniProt P31751). The following applies: at 0.1 µM.
Assay [4] has the same target. The following applies: at 1 µM.
The target in assay [5] is RAC-gamma serine/threonine-protein kinase (Homo sapiens) (UniProt Q9Y243). The following applies: at 0.1 µM.
RAC-gamma serine/threonine-protein kinase (Homo sapiens), sequence (Q9Y243 whole entry): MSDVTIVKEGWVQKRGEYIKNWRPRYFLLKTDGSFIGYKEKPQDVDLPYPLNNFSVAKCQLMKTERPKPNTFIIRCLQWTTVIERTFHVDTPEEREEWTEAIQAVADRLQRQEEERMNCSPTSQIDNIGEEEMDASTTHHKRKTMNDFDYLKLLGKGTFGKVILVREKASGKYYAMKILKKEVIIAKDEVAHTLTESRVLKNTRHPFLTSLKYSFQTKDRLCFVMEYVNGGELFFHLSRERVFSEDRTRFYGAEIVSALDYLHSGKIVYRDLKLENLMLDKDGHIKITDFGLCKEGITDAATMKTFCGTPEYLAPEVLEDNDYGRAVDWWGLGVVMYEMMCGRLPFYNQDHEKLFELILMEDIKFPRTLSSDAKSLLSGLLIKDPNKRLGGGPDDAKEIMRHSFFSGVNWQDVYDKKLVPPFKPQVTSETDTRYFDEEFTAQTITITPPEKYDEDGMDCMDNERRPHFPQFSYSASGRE
For assay [6] the target is unchanged. The following applies: at 1 µM.
Assay [7] has as its target G protein-coupled receptor kinase 6 (Homo sapiens) (UniProt P43250). The following applies: at 0.1 µM.
Assay [8] has the same target. The following applies: at 1 µM.
Assay [9] has as its target T1, Rhodopsin kinase GRK7 (Homo sapiens) (UniProt Q8WTQ7).
T1 sequence (whole entry): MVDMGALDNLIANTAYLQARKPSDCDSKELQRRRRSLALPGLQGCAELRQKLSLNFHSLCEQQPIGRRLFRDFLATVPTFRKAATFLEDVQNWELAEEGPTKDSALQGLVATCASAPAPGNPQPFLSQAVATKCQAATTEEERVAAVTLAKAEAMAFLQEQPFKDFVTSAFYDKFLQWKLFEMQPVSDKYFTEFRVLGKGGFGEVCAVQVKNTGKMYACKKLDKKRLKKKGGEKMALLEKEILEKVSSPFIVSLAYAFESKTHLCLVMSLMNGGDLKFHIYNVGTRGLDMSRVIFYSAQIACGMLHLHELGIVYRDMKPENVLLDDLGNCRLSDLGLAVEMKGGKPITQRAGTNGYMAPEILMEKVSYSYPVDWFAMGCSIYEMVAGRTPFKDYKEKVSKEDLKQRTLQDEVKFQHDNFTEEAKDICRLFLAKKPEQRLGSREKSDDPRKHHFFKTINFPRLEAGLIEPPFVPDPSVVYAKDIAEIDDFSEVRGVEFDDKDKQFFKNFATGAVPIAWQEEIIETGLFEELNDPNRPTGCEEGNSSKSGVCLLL
The following applies: at 0.1 µM.

Assay [10] addresses T1, Rhodopsin kinase GRK7 (Homo sapiens). The following applies: at 1 µM.
Assay [11] concerns the target Serine/threonine-protein kinase MRCK alpha (Homo sapiens) (UniProt Q5VT25). The following applies: at 0.1 µM.
For assay [12] the target is unchanged. The following applies: at 1 µM.
Assay [13] has as its target Serine/threonine-protein kinase MRCK beta (Homo sapiens) (UniProt Q9Y5S2). The following applies: at 0.1 µM.
Assay [14] has the same target. The following applies: at 1 µM.
Assay [15] concerns the target Ribosomal protein S6 kinase alpha-5 (Homo sapiens) (UniProt O75582). The following applies: at 0.1 µM.
Assay [16] shares this target. The following applies: at 1 µM.
Assay [17] concerns the target Ribosomal protein S6 kinase alpha-4 (Homo sapiens) (UniProt O75676). The following applies: at 0.1 µM.
For assay [18] the target is unchanged. The following applies: at 1 µM.
Assay [19] addresses Ribosomal protein S6 kinase beta-1 (Homo sapiens) (UniProt P23443). The following applies: at 0.1 µM.
The target is the same in assay [20]. The following applies: at 1 µM.

Structures are written as SMILES.

As usually defined, the inhibition is the change of the read-out against control, counted positive when it falls.

Ribosomal protein S6 kinase alpha-5 (Homo sapiens), sequence (O75582 whole entry, looked up): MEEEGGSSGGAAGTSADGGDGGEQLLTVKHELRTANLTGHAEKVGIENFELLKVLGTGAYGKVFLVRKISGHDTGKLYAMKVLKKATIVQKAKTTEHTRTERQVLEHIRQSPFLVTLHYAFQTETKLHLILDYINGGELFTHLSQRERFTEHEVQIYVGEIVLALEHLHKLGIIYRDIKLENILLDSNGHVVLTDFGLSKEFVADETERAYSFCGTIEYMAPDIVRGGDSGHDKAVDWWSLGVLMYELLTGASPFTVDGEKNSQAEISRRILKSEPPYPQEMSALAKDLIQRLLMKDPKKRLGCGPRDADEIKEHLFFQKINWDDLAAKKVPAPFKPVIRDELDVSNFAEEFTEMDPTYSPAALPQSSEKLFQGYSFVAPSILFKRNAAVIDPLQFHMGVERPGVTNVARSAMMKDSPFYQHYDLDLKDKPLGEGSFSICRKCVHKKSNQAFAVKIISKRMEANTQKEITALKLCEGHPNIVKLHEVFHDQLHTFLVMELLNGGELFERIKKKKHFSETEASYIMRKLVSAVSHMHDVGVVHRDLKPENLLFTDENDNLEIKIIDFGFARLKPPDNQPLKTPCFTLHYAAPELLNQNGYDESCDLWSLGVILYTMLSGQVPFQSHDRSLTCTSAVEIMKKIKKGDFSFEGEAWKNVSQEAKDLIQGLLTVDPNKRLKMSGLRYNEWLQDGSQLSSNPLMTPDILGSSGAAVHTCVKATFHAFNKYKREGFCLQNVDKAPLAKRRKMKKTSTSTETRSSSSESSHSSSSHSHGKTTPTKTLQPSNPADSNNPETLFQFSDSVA
Serine/threonine-protein kinase MRCK alpha (Homo sapiens), sequence (Q5VT25 whole entry): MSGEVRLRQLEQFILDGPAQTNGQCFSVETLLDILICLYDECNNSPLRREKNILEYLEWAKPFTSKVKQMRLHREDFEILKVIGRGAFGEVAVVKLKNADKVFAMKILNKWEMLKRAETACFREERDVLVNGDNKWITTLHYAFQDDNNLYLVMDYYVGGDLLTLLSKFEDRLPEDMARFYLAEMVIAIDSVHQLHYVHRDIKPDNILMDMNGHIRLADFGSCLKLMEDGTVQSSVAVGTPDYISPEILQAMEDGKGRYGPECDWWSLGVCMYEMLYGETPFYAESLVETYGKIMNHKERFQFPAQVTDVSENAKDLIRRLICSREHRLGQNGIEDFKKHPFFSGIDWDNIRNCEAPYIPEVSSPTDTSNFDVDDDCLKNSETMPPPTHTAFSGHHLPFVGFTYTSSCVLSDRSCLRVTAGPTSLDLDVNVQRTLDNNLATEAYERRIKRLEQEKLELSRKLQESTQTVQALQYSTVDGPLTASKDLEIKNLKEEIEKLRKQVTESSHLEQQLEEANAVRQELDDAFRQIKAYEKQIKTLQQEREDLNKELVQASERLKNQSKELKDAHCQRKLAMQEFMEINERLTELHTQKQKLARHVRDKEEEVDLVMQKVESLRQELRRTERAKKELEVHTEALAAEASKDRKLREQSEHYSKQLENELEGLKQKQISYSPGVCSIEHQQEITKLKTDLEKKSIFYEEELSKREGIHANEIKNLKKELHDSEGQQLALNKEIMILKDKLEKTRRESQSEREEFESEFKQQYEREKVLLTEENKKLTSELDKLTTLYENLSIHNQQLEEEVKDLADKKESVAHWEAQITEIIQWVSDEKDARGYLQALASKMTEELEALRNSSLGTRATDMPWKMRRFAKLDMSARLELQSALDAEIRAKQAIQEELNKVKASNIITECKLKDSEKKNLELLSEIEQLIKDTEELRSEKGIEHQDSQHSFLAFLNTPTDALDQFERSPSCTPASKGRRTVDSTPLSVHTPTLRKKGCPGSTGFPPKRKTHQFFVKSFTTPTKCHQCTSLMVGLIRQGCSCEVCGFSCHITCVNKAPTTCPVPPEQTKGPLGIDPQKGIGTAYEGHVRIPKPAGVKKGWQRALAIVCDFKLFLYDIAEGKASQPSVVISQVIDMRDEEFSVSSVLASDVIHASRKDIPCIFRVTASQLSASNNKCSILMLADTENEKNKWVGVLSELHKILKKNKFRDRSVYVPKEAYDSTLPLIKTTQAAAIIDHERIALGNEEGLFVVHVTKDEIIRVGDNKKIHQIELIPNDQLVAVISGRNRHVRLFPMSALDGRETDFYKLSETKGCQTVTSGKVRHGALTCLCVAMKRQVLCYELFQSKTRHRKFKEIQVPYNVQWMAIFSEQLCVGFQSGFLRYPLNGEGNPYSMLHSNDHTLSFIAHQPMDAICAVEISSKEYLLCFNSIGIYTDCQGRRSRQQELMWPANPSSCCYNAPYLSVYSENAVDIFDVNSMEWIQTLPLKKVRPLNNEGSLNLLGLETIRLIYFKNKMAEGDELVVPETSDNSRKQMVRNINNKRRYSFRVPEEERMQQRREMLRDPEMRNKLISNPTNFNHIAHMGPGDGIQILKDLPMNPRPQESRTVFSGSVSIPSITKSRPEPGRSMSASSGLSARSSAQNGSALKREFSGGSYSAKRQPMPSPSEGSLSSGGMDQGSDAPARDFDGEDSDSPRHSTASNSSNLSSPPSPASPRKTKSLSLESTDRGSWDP
Ribosomal protein S6 kinase alpha-4 (Homo sapiens), sequence (O75676 whole entry, looked up): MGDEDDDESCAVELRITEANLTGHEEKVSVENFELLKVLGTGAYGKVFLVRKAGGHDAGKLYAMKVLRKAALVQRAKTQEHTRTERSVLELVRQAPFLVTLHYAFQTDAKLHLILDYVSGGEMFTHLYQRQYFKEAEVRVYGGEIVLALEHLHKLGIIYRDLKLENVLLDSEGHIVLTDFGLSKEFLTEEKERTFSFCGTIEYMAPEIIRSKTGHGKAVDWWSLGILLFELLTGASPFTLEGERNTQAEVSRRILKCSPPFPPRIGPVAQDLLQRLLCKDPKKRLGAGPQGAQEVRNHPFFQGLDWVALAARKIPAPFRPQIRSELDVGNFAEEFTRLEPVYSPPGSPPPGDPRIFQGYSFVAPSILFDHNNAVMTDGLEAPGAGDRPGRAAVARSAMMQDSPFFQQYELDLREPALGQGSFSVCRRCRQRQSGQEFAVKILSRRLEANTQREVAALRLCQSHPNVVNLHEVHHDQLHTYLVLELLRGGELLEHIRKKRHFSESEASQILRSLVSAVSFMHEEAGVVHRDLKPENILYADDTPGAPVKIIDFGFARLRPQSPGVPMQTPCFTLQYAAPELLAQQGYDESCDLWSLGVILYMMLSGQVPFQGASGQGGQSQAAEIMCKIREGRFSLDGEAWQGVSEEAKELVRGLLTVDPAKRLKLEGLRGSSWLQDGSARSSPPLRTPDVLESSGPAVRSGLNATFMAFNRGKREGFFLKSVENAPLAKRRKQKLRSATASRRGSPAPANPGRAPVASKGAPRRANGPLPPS
G protein-coupled receptor kinase 6 (Homo sapiens), sequence (P43250 whole entry, looked up): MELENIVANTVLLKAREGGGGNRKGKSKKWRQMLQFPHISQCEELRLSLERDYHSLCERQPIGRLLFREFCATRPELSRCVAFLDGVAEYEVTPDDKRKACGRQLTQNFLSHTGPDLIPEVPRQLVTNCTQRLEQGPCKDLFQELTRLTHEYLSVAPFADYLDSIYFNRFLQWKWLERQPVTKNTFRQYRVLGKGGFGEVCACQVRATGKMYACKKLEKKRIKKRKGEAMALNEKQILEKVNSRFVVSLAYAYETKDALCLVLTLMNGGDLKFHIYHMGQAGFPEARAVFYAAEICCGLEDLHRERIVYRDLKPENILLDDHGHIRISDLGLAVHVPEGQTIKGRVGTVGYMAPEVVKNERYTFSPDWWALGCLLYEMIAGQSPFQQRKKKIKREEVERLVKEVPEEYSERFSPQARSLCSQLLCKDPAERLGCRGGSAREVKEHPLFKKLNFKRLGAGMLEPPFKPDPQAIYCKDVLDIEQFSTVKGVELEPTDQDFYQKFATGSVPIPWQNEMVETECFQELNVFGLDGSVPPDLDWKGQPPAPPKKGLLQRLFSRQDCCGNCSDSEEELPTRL
RAC-beta serine/threonine-protein kinase (Homo sapiens), sequence (P31751 whole entry): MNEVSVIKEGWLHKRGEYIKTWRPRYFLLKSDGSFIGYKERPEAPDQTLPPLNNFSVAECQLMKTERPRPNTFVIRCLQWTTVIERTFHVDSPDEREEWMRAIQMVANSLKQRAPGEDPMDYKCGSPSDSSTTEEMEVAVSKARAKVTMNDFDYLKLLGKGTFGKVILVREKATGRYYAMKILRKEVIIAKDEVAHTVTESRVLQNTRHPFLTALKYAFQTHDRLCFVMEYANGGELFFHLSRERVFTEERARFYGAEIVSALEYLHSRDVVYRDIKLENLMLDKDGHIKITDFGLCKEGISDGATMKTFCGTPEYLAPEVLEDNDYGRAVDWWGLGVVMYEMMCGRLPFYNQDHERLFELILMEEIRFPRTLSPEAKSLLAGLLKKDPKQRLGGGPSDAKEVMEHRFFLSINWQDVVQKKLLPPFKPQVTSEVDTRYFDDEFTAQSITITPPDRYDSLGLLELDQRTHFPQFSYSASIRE

For the molecule `N#Cc1ccc(Oc2nccc(-c3c(-c4ccc(F)cc4)ncn3C3CCNCC3)n2)cc1`, the inhibition in assay [1] was -0.06%; in assay [2], 0.41%; in assay [3], 0.99%; in assay [4] it was 3.57%; in [5], 2.37%; in assay [6], 2.2%. Further, the inhibition in assay [7] was -0.24%; in assay [8], 2.68%; in assay [9], 8.83%; in assay [10], 5.35%; in [11] it was -6.56%; in assay [12] it was -3.04%. Further, the inhibition was -1.06% in [13]; 0.02% in [14]; 1.54% in assay [15]; -0.96% in assay [16]; 3.03% in assay [17]; 1.76% in assay [18]. In addition, the inhibition in [19] was 1.84%; in [20] it was 2.31%.
For `NCc1ccc(-n2c(-c3nonc3N)nc3cnccc32)cc1`, the inhibition in assay [1] was 3.84%; in [2], 15.8%; in [3], 3.5%; in assay [4], 15.1%; in assay [5], 1.72%; in assay [6], 20.5%. Besides, the inhibition was 5.51% in [7]; 7.31% in assay [8]; 9.11% in assay [9]; 15.5% in assay [10]; 43.4% in assay [11]; 90.6% in assay [12]. Further, the inhibition in [13] was 59.8%; in assay [14], 83.5%; in assay [15], 54.7%; in assay [16], 78.7%; in assay [17], 20.1%; in assay [18], 63.3%. Moreover, the values for the inhibition in [19] and in assay [20] were 21.3% and 69.9%, respectively.
`CS(=O)(=O)CCNCc1ccc(-c2ccc3ncnc(Nc4ccc(OCc5ccccc5)c(Br)c4)c3c2)o1`: the inhibition was -2.58% in assay [1]; -2.2% in [2]; -3.3% in assay [3]; -3.04% in [4]; -3.44% in assay [5]; -0.54% in [6]. The inhibition in assay [7] is -2.27%; in assay [8] it was 2.12%; in assay [9] it was 10.1%; in assay [10], 0.45%; in assay [11], -6.6%; in assay [12] it was -3.23%. Also, the inhibition in [13] is -0.18%; in assay [14], -0.76%; in assay [15], 1.16%; in [16] it was -1.75%; in [17], 2.02%; in [18], 0.82%. For the same molecule, the inhibition in assay [19] was 0.95%; in assay [20] it was 0.5%.
In the case of `c1ccc(-c2n[nH]cc2-c2ccnc(-c3ccc(OCCN4CCOCC4)cc3)c2)nc1`, the inhibition in [1] was -0.28%; in assay [2], 0.23%; in assay [3] it was -0.23%; in assay [4] it was -0.3%; in assay [5], -0.26%; in assay [6] it was 0.6%. Further, the inhibition in assay [7] was -5.07%; in [8], -7.11%; in assay [9] it was 1.66%; in [10], -0.22%; in assay [11] it was 6.85%; in assay [12], -2.76%. Moreover, the inhibition in assay [13] turned out to be 7.67%; in assay [14] it was 5.68%; in [15] it was 3.06%; in assay [16], 1.22%; in assay [17] it was 3.23%; in [18], 3.34%. Further, the inhibition in assay [19] was 2.04%; in assay [20], 1.17%.
For `Clc1ccc(CNc2nccc(-c3cnn4ncccc34)n2)cc1`, the inhibition is 0.58% in [1]; 0.44% in assay [2]; 0.17% in assay [3]; -0.27% in [4]; 2.1% in assay [5]; 1.14% in [6]. The inhibition in assay [7] is 5.42%; in assay [8], 1.78%; in [9] it was 1.36%; in [10], -5.11%; in assay [11], 0%; in assay [12], 2.46%. The inhibition in [13] was -1.16%; in assay [14], 0.3%; in [15] it was 6.95%; in assay [16] it was 7.87%; in assay [17] it was 1.14%; in assay [18], 1.71%. Besides, the inhibition was 1.82% in assay [19] and 2.04% in assay [20].
Take `O=C(Nc1n[nH]c2nc(-c3ccco3)ccc12)C1CC1`: the inhibition in [1] was -0.33%; in assay [2], 0.8%; in assay [3], 0.45%; in [4], 0.89%; in assay [5] it was 0.35%; in [6] it was 0.8%. The inhibition in assay [7] was 1.97%; in assay [8], -2.2%; in assay [9] it was -1.29%; in assay [10], -7.98%; in assay [11], -0.04%; in assay [12] it was -0.15%. The inhibition was determined as 0.63% in assay [13]; 3.54% in [14]; 6.97% in assay [15]; 8.4% in assay [16]; 1.68% in assay [17]; 3.29% in assay [18]. Besides, the inhibition in assay [19] is 1.44%; in assay [20], 2.43%.
Consider `COc1ccc2cc(-c3c(-c4ccncc4)nc(-c4ccc([S+](C)[O-])cc4C)n3C)ccc2c1` (stereo not given), for which the inhibition in assay [1] was -0.62%; in [2], -0.09%; in assay [3], -0.6%; in assay [4], -0.29%; in assay [5], 0.09%; in [6], 1.08%. Besides, the inhibition in assay [7] is 2.06%; in [8], -0.69%; in assay [9], -2.36%; in assay [10], -0.96%; in assay [11], -1.8%; in assay [12], 1.91%. Moreover, the inhibition is 0.22% in assay [13]; 1.15% in assay [14]; -7.06% in [15]; -6.22% in assay [16]; -0.04% in [17]; -0.04% in assay [18]. The inhibition in assay [19] was 0.21%; in assay [20] it was 0.05%.

For the origin of these results see ChEMBL document CHEMBL1961873, “Compounds: GSK PKIS; Assays: Nanosyn kinase panel” (2012).
